Where “and” joins values, the source holds several entries; their conditions need not be identical. Equal entries are not always repeated. The campaign covered roughly 5,500 compounds. About 2,000 (36%) were called active. Inconclusive results (about 18%) are left out. Rule as the data show it: active = normalized growth mostly below about 0.91 (no sharp cut-off); inconclusive = no clear call, values can overlap the other calls; inactive = mostly above about 0.92. Some of the results follow.
Assay: chemical genetic growth profiling, strain panel (AID 1159580);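 also: tested at 20 µM; growth read once vehicle control cultures reached saturation at 30 °C; 1 = growth at the plate median or of vehicle wells; lower values mean less growth of the strain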
Settings: S. cerevisiae deletion strains, growth OD

Measured: normalized growth

CCOc1cccc(C(=O)c2ccc(O)c(O)c2O)c1
inactive: locus YBR021W, strain FUR4, stronger effect = lower value 0.898 | locus YBR171W, strain sec66, stronger effect = lower value 0.918 | locus YBR229C, strain ROT2, stronger effect = lower value 0.938 | locus YBR279W, strain paf1, stronger effect = lower value 0.933 | locus YCL011C, strain gbp2, stronger effect = lower value 0.941 | locus YCL016C, strain dcc1, stronger effect = lower value 0.963 | locus YCL061C, strain MRC1, stronger effect = lower value 0.933 | locus YCL069W, strain vba3, stronger effect = lower value 0.975 | locus YCR088W, strain abp1, stronger effect = lower value 0.969 | locus YDL005C, strain med2, stronger effect = lower value 0.974 | locus YDL040C, strain nat1, stronger effect = lower value 0.963 | locus YDR001C, strain nth1, stronger effect = lower value 0.955 | locus YDR195W, strain ref2 0.99 | locus YDR392W, strain spt3, stronger effect = lower value 0.807 | locus YEL037C, strain rad23, stronger effect = lower value 0.925 | locus YEL061C, strain CIN8 (second series), stronger effect = lower value 0.955 | locus YER016W, strain bim1, stronger effect = lower value 0.953 | locus YER110C, stronger effect = lower value 0.979 | locus YER167W, strain BCK2, stronger effect = lower value 0.909 | locus YGL078C, strain dbp3, stronger effect = lower value 0.956 | locus YGL167C, strain pmr1, stronger effect = lower value 0.935 | locus YGL227W, strain vid30, stronger effect = lower value 0.984 | locus YGL240W, strain doc1, stronger effect = lower value 0.978 | locus YGR252W, strain gcn5, stronger effect = lower value 0.77 | locus YHR030C, strain SLT2, stronger effect = lower value 0.978 | locus YHR079C, strain IRE1, stronger effect = lower value 1.02 | locus YHR094C, strain hxt1, stronger effect = lower value 0.965 | locus YIL125W, strain kgd1, stronger effect = lower value 0.951 | locus YIR030C, strain dcg1, stronger effect = lower value 0.958 | locus YJL092W, strain hpr5, stronger effect = lower value 0.97 | locus YJL115W, strain asf1, stronger effect = lower value 0.971 | locus YJL129C, strain trk1, stronger effect = lower value 0.936 | locus YJL134W, strain LCB3, stronger effect = lower value 0.932 | locus YJL154C, strain vps35, stronger effect = lower value 0.959 | locus YJL168C, strain set2, stronger effect = lower value 0.964 | locus YJR066W, strain TOR1, stronger effect = lower value 0.981
active: locus YAL021C, strain ccr4, stronger effect = lower value 0.601 | locus YAL026C, strain drs2, stronger effect = lower value 0.813 | locus YAL030W, strain snc1, stronger effect = lower value 0.928 | locus YBL061C, strain skt5, stronger effect = lower value 0.888 | locus YBR009C, strain hhf1, stronger effect = lower value 0.879 | locus YBR023C, strain chs3, stronger effect = lower value 0.806 | locus YBR231C, strain swc5, stronger effect = lower value 0.783 | locus YCL029C, strain bik1, stronger effect = lower value 0.776 | locus YDL035C, strain GPR1, stronger effect = lower value 0.804 | locus YDL074C, strain BRE1, stronger effect = lower value 0.67 | locus YDL101C, strain DUN1, stronger effect = lower value 0.752 | locus YDL185W, strain tfp1, stronger effect = lower value 0.586 | locus YDL192W, strain arf1, stronger effect = lower value 0.815 | locus YDR069C, strain doa4, stronger effect = lower value 0.566 | locus YDR101C, strain arx1, stronger effect = lower value 0.889 | locus YDR137W, strain rgp1, stronger effect = lower value 0.643 | locus YDR159W, strain sac3, stronger effect = lower value 0.84 | locus YDR162C, strain NBP2, stronger effect = lower value 0.672 | locus YDR297W, strain sur2, stronger effect = lower value 0.916 | locus YDR318W, strain mcm21, stronger effect = lower value 0.877 | locus YDR334W, strain swr1, stronger effect = lower value 0.886 | locus YDR335W, strain msn5, stronger effect = lower value 0.84 | locus YDR388W, stronger effect = lower value 0.923 | locus YDR502C, strain sam2, stronger effect = lower value 0.791 | locus YEL003W, strain gim4, stronger effect = lower value 0.839 | locus YER015W, strain faa2, stronger effect = lower value 0.89 | locus YER111C, strain swi4, stronger effect = lower value 0.815 | locus YER155C, strain BEM2 (second series), stronger effect = lower value 0.847 | locus YER155C, strain BEM2, stronger effect = lower value 0.858 | locus YFR010W, strain ubp6, stronger effect = lower value 0.84 | locus YGL086W, strain mad1, stronger effect = lower value 0.782 | locus YGL173C, strain kem1, stronger effect = lower value 0.766 | locus YGL248W, strain PDE1, stronger effect = lower value 0.792 | locus YGL253W, strain hxk2, stronger effect = lower value 0.901 | locus YGR135W, strain pre9, stronger effect = lower value 0.777 | locus YHR013C, strain ard1, stronger effect = lower value 0.81 | locus YHR027C, strain rpn1, stronger effect = lower value 0.83 | locus YHR079C, strain IRE1 (second series), stronger effect = lower value 0.859 | locus YHR129C, strain ARP1, stronger effect = lower value 0.761 | locus YHR142W, strain chs7, stronger effect = lower value 0.776 | locus YHR200W, strain rpn10, stronger effect = lower value 0.859 | locus YIL066C, strain RNR3, stronger effect = lower value 0.8 | locus YIL073C, strain SPO22, stronger effect = lower value 0.654 | locus YJL095W, strain BCK1 (second series), stronger effect = lower value 0.867 | locus YJL164C, strain tpk1, stronger effect = lower value 0.811 | locus YJL166W, strain qcr8, stronger effect = lower value 0.872 | locus YJL187C, strain SWE1 (second series), stronger effect = lower value 0.42 | locus YJL187C, strain SWE1, stronger effect = lower value 0.895
0.603 (active) and 0.961 (inactive): locus YJL095W, strain BCK1, stronger effect = lower value

From PubChem BioAssay AID1159580 (chemical genetic matrix, 2015)
